Legend:
[1] = biological target: RAC-alpha serine/threonine-protein kinase (Homo sapiens) (UniProt P31749); conditions: at 0.1 µM
[2] = biological target: RAC-alpha serine/threonine-protein kinase (Homo sapiens) (UniProt P31749); conditions: at 1 µM
[3] = biological target: RAC-beta serine/threonine-protein kinase (Homo sapiens) (UniProt P31751); conditions: at 0.1 µM
[4] = biological target: RAC-beta serine/threonine-protein kinase (Homo sapiens) (UniProt P31751); conditions: at 1 µM
[5] = biological target: RAC-gamma serine/threonine-protein kinase (Homo sapiens) (UniProt Q9Y243); conditions: at 0.1 µM
[6] = biological target: RAC-gamma serine/threonine-protein kinase (Homo sapiens) (UniProt Q9Y243); conditions: at 1 µM
[7] = biological target: G protein-coupled receptor kinase 6 (Homo sapiens) (UniProt P43250); conditions: at 0.1 µM
[8] = biological target: G protein-coupled receptor kinase 6 (Homo sapiens) (UniProt P43250); conditions: at 1 µM
[9] = biological target: T1, Rhodopsin kinase GRK7 (Homo sapiens) (UniProt Q8WTQ7); conditions: at 0.1 µM
T1 sequence (whole entry): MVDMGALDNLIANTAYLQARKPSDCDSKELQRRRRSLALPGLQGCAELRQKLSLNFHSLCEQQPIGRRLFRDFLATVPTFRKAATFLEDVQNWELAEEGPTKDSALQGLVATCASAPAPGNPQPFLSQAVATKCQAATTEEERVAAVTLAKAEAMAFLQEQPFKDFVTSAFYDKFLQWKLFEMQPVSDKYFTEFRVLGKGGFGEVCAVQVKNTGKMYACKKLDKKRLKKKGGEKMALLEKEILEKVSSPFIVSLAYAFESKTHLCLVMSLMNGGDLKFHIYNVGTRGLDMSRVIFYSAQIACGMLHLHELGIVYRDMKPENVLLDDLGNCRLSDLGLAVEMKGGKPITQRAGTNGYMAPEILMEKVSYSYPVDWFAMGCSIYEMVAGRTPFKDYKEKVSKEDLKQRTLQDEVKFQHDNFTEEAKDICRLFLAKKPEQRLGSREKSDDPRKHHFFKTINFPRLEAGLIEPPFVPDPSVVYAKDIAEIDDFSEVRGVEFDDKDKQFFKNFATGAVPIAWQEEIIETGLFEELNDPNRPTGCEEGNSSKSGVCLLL

[10] = biological target: T1, Rhodopsin kinase GRK7 (Homo sapiens); conditions: at 1 µM

Sequence of G protein-coupled receptor kinase 6 (Homo sapiens) (P43250 whole entry, looked up): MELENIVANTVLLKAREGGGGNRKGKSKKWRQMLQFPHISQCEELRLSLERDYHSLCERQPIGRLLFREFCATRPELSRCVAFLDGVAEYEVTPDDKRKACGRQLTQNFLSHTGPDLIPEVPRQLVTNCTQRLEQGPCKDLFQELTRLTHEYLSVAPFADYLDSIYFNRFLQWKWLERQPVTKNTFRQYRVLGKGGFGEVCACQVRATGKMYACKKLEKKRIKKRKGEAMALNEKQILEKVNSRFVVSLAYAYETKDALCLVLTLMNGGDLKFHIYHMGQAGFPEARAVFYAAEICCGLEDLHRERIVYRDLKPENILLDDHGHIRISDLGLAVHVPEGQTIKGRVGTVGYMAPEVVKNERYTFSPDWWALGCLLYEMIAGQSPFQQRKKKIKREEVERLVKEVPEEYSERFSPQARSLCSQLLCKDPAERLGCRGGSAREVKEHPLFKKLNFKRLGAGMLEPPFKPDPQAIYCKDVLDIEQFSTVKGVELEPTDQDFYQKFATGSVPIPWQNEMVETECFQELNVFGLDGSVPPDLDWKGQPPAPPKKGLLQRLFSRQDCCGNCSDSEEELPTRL
Sequence of RAC-beta serine/threonine-protein kinase (Homo sapiens) (P31751 whole entry): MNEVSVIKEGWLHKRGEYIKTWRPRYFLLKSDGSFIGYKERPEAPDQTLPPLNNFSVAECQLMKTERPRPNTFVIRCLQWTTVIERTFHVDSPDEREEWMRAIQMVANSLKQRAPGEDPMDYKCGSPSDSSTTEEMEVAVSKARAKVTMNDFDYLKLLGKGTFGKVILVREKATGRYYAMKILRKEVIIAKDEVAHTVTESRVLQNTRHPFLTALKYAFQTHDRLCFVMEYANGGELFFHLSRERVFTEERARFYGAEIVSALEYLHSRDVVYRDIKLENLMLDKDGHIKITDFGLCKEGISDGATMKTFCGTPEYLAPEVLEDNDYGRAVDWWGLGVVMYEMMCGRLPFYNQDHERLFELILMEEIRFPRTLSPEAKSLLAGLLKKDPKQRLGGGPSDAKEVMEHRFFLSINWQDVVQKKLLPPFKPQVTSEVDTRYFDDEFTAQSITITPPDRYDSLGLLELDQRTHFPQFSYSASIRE
Sequence of RAC-gamma serine/threonine-protein kinase (Homo sapiens) (Q9Y243 whole entry): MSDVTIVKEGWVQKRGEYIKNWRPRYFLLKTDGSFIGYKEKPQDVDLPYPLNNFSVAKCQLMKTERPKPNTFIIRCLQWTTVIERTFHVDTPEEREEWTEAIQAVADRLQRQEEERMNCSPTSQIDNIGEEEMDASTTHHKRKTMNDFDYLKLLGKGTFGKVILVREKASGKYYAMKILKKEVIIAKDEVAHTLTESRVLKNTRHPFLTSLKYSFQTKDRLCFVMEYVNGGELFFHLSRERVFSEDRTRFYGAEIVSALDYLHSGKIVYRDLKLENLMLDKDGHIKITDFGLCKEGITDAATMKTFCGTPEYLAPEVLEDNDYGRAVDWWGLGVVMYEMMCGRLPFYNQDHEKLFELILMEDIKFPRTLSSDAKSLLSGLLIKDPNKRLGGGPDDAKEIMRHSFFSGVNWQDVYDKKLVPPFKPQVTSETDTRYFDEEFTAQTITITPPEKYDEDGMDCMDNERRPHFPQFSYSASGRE
Sequence of RAC-alpha serine/threonine-protein kinase (Homo sapiens) (P31749 whole entry): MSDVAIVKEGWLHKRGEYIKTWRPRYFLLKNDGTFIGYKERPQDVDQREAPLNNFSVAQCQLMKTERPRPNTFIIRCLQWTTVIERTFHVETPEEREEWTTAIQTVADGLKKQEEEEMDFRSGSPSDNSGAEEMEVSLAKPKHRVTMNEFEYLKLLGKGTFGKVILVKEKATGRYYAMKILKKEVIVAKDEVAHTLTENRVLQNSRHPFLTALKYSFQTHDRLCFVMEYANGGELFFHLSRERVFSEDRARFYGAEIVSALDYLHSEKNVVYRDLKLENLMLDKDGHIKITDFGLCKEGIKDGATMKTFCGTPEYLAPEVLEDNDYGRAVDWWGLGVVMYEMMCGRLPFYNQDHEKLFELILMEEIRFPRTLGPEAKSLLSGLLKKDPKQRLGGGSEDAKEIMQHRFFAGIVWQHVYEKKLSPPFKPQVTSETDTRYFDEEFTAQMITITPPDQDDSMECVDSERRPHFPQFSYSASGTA

Row | Compound | inhibition [1] | inhibition [2] | inhibition [3] | inhibition [4] | inhibition [5] | inhibition [6] | inhibition [7] | inhibition [8] | inhibition [9] | inhibition [10]
1 | COc1cccc(-n2ncc3c(N/N=C/c4ccc(F)cc4)ncnc32)c1 | 0.98% | 0.49% | 2% | 1.56% | 1.42% | 0.92% | 5.53% | 7.7% | 3.44% | 19.5%
2 | COc1ccc(-c2cc3c(N)ncnc3o2)cc1 | -0.96% | -1.46% | -0.81% | -0.64% | -1.06% | 1.62% | -0.25% | 0.98% | 3.4% | -1.5%
3 | FC(F)(F)c1cccc(-c2nn3ncccc3c2-c2ccnc(Nc3ccc4c(c3)OCCO4)n2)c1 | 0.59% | 1.44% | 2.75% | 1.12% | 1.47% | 0.72% | -1.22% | -2.46% | 1.8% | 1.11%
4 | Fc1ccc(-c2nn3ncccc3c2-c2ccnc(Nc3ccc4c(c3)OCCO4)n2)cc1 | 0.05% | 0.97% | 1.99% | 1.14% | 0.88% | 1.56% | 2.14% | 1.87% | 1.38% | 5.57%
5 | O=C(Nc1n[nH]c2cc(-c3ccc(F)cc3)ccc12)C1CC1 | 0.61% | 1.36% | 1.62% | 1.6% | 0.49% | 1.05% | 1.59% | 1.04% | 4.1% | 7.25%
6 | Cc1cccc2c1NC(=O)/C2=N\Nc1ccc(S(N)(=O)=O)cc1 | 1.04% | 1.19% | 2.18% | 1.39% | 1.07% | 1.15% | 2.1% | 3.62% | 1.49% | -6.16%
7 | Cc1ccc(O)cc1Nc1ccnc2cc(-c3ccccn3)ccc12 | 1.31% | 1.02% | 2.69% | 2.45% | 1.16% | 2.32% | 1.43% | -3.7% | 4% | -2.85%
8 | Nc1ncc(-c2cccc(S(N)(=O)=O)c2)c2scc(-c3ccc(F)c(Cl)c3)c12 | 0.6% | 1.09% | 0.29% | 2.33% | -0.27% | 5.34% | 0.4% | -0.33% | 6.15% | 6.1%
9 | CCN1CCC(CC(=O)Nc2n[nH]c3nnc(-c4cccc(F)c4F)cc23)CC1 | 0.38% | 0.44% | -1.36% | 0.79% | -0.3% | 3.08% | 1.19% | 2.16% | 6.3% | 3.7%
10 | Cc1cccc(Nc2ncc(-c3ccccc3)o2)c1 | 2.47% | 3.09% | 2.46% | 2.97% | 2.2% | 5.22% | 5.33% | 4.72% | 4.29% | 3.7%
11 | COC(=O)Nc1nc2ccc(S(=O)(=O)c3ccc(NC(=O)Nc4cc(C(F)(F)F)ccc4F)cc3)cc2[nH]1 | 1.04% | 0.21% | 1.6% | 1.74% | 2.62% | 2.2% | -1.79% | -0.49% | 4.02% | 1.96%
12 | CNC(=O)c1cccc(C#Cc2cncnc2Nc2ccc(OCc3cccc(F)c3)c(Cl)c2)c1 | 0.17% | -0.5% | 0% | 0.98% | 0.81% | -1.1% | 0.71% | 3.57% | 1.29% | -1.25%
13 | CC(C)(CO)CNC(=O)c1ccc2c(c1)/C(=N/Nc1ccc(S(N)(=O)=O)cc1)C(=O)N2 | 0.16% | -0.56% | -1.39% | 0.25% | -0.59% | 2.3% | 0.67% | 9.38% | 2.93% | -0.41%
14 | CNC(=O)c1cncc(/C=C/c2ccccc2Cl)c1 | 0.07% | 1.96% | 0.21% | 0.07% | -0.57% | 0.32% | 1.74% | 10.9% | 2.3% | 10.8%
15 | COc1ccc(-c2oc3ncnc(N)c3c2-c2ccc(NC(=O)Nc3cc(C(F)(F)F)ccc3F)cc2)cc1 | 1.18% | 1.66% | 3.21% | 2.57% | 1.23% | 2.55% | 4.19% | 12.7% | 4.51% | 22%
16 | CCn1c(-c2nonc2N)nc2cnc(Oc3cccc(NC(=O)c4ccc(N(C)C)cc4)c3)cc21 | 0.51% | 7.63% | 0.71% | 8.4% | 1.82% | 10.2% | 0.82% | 2.85% | 2.74% | 4.11%
17 | [O-][S+]1CCN(Cc2ccc(-c3ccc4ncnc(Nc5ccc(OCc6cccc(F)c6)c(Cl)c5)c4c3)o2)CC1 | 2.98% | 0.19% | 3.72% | 3.57% | 2.4% | 2.54% | 3.23% | 4.79% | 9.08% | 2.57%

Row | Compound | inhibition [1] | inhibition [2] | inhibition [3] | inhibition [4] | inhibition [5] | inhibition [6] | inhibition [7] | inhibition [8] | inhibition [9] | inhibition [10]
18 | CN(C)CCOc1ccc(-c2nc(-c3ccncc3)c(-c3ccc4c(c3)CC/C4=N\O)[nH]2)cc1 | 0.74% | 0.83% | 1.02% | 0.67% | 1.29% | 0.51% | 3.13% | 2.76% | 1.71% | 0.18%
19 | COc1cc2ncn(-c3cc(OCc4ccccc4C(F)(F)F)c(C(=O)N(C)C)s3)c2cc1OC | -0.4% | -0.11% | -0.31% | 0.45% | 0.89% | 1.26% | -0.42% | 0.69% | -2.57% | 3.66%
20 | NS(=O)(=O)c1ccc(N/N=C2\C(=O)Nc3ccc4ncccc4c32)cc1 | 0.85% | 0.69% | 1.6% | 2.48% | 1.36% | 2.03% | -2.97% | 15.8% | 4.91% | 19%
21 | O=S(=O)(CCNCc1ccc(-c2ccc3ncnc(Nc4ccc(OCc5cccc(F)c5)c(Cl)c4)c3c2)o1)c1ccccc1 | 1.7% | 1.71% | 2.21% | 3.29% | 0.84% | 3.13% | 1.68% | 1.4% | 8.83% | 2.27%
22 | COc1ccc2[nH]c3c4[nH]c5ccc(OC)cc5c4c4c(c3c2c1)C(=O)NC4=O | 0.56% | 4.28% | 1.45% | 2.54% | 1.39% | 2.7% | 20.2% | 41.2% | 22.7% | 26.6%
23 | CCn1c(-c2nonc2N)nc2ccccc21 | 1.46% | 2.48% | 0.69% | 2.24% | 0.81% | 3.67% | 1.21% | -3.25% | 1.89% | -9.67%
24 | CN1CCC(n2cnc(-c3ccc(F)cc3)c2-c2ccnc(Nc3ccccc3)n2)CC1 | 0.23% | 1.05% | 0.63% | 0.8% | 2.25% | 5.43% | 2.34% | 2.65% | 2.84% | 6.42%
25 | NC(=O)c1sc(-n2cnc3ccc(C(F)(F)F)cc32)cc1OCc1ccccc1Br | 0.43% | 0.68% | 2.44% | 2.18% | 0.75% | 1.39% | 5.91% | 9.67% | 4.43% | 14.5%
26 | CCCN1CCC(c2ccc(Nc3nc(Nc4cc(F)ccc4C(N)=O)c4cc[nH]c4n3)c(OC)c2)CC1 | -0.31% | 0.33% | 2.13% | 1.62% | 1.85% | 2.68% | 16.3% | 58.8% | 11.6% | 45%
27 | Clc1ccc(-c2nn3ncccc3c2-c2ccnc(Nc3ccccc3)n2)cc1 | 0.13% | 0.62% | 0.64% | 1.15% | 1.22% | -0.89% | 2.85% | 1.72% | 3.88% | -1.87%
28 | CCn1c(-c2nonc2N)nc2c(C#CC(C)(C)O)nc(OC[C@H](N)c3ccccc3)cc21 | 64.2% | 90.4% | 75.3% | 92% | 66.8% | 91.7% | 2.82% | 5.48% | 2.77% | 15%
29 | COC(=O)c1sc(-n2cnc3cc(OC)c(OC)cc32)cc1OCc1ccccc1C(F)(F)F | 0.87% | 0.62% | 2.35% | 1.5% | -0.55% | 1.41% | -0.86% | 1.16% | 2.73% | 7.64%
30 | CC(=O)Nc1cccc(C#Cc2cncnc2Nc2ccc(OCc3cccc(F)c3)c(Cl)c2)c1 | 0.35% | 2.86% | 1.58% | 1.24% | 0.94% | 1.39% | 0.81% | -1.5% | 3.04% | -3.08%
31 | CS(=O)(=O)CCNCc1ccc(-c2ccc3ncnc(Nc4ccc(OCc5ccccc5)c(C(F)(F)F)c4)c3c2)o1 | 1.54% | 1.3% | 1.35% | 2.2% | 0.3% | 3.04% | -0.85% | 1.09% | 10.8% | 3.42%
32 | N#Cc1c(NC(=O)c2ccc(F)cc2)sc2c1CCCC2 | -0.22% | 0.69% | 0.36% | 0.77% | 2.13% | 0.2% | 2.85% | 4.08% | 0.7% | 4.43%
33 | CS(=O)(=O)CCNCc1coc(-c2ccc3ncnc(Nc4ccc(OCc5ccccc5)cc4)c3c2)c1 | 0.45% | 0.14% | -0.99% | 1.09% | -0.18% | 3.26% | 4.06% | 12.1% | 6.27% | 5.05%
34 | CNC(=O)c1cc(-c2ccc(F)cc2)cc(-c2ccc(S(=O)(=O)N3CCCC3)cc2)c1N | 0.66% | 0.31% | 1.23% | 1.37% | 0.7% | 3.34% | 1.55% | 2.77% | 9.52% | 2.15%
